A selection: hits, their analogues and other compounds. The true share with any hit is near 2.4%.
Epigenetic reg: derepresses silenced GFP reporter in murine cells; murine LDR cells, GFP reporter derepression, 30 h; Potency, µM (highest dose often 53.9 µM), for the others: top-dose GFP activation, hits mostly activators; 0.2% of 280,000 active; further: % of control where 0% means no effect; nearly all actives have a fitted effect of over 60% in size
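Derepression of a silenced CMV-GFP reporter in murine LDR cells is scored by enumerating GFP-positive cells with a laser-scanning microplate cytometer after 30 hours of treatment at 37 C.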
Nrf2 block: blocks Nrf2 signaling | A549 ARE-Fluc reporter, luciferase luminescence, 18-24 h | Potency, µM (doses to about 46 µM), for the others: top-dose activity change, negative = inhibition, most hits filed as inhibitors | 2.1% of 360,000 active | AID 504444; further: on the % scale 0 is the no-effect control and ±100 the full control effect; nearly all actives have a fitted effect of over 60% in size
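Reporter: ARE-Fluc in A549. Exposure: 18-24 h, 37 °C, 5% CO2, 5% FBS OPTI-MEM. Readouts: fluorescent cytotoxicity (CellTiter-Fluor), then luminescent Nrf2 signal after BugLite.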
A549 viability: counter-screen for Nrf2 inhibitors: cytotoxicity in A549 cells; A549 ARE-Fluc cells, CellTiter-Fluor viability, 18-24 h; Potency, µM (top dose mostly 46 µM), inactives show at the top dose activity change, negative = cytotoxicity, most hits filed as inhibitors; 0.16% of 390,000 active; AID 504648; further: on the % scale 0 is the no-effect control and ±100 the full control effect
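A549 ARE-Fluc cells in 5% FBS OPTI-MEM, 5000 cells/well, rested 2 h then exposed to compounds in concentration-response for 18-24 h at 37 °C. Viability by CellTiter-Fluor fluorescence (Ex 405/Em 525) after 30 min; luciferase luminescence (BugLite, 15 min, RT) read afterwards.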
PINK1 expr mod: modulators of PINK1 expression. PINK1 immunofluorescence, high-content cytometry, 24 h. Potency, µM (doses to about 76.6 µM), for the others: at the highest dose activation (PINK1 increase), usual class: activators. 0.2% of 410,000 active. AID 624263; active means well fitted activation curve with a large enough effect; inconclusive means small, poorly fitted or top-dose-only effect; cell line not stated here; further: % of control where 0% means no effect; nearly all actives have a fitted effect of over 65% in size
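PINK1 protein level read as immunofluorescence by microplate cytometer in a fixed, stained stable cell line after 24 h exposure to five compound concentrations, with CCCP as control.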
Nrf2 activator: Nrf2 pathway activation | AID 624171 | AREc32 ARE-luciferase reporter (MCF7-derived line), luminescence, 24 h | Potency, µM (titrated, usually from 46.1 µM), without a hit: at the top dose activation, hits mostly activators | 0.31% of 410,000 active; further: % of control where 0% means no effect; nearly all actives have a fitted effect of over 65% in size
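Luciferase luminescence (Steady-Glo, 30 min at room temperature) served as the read-out of ARE activation in AREc32 cells treated with compounds for 24 hr at 37 deg C.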
The depositor's hits bear a star; [ ] = another dose, or the depositor's remark. Unless noted, the call rests on the fitted dose curve; in most records, active means well fitted curve in the direction sought with a large enough effect; inconclusive means small, poorly fitted or top-dose-only effect, or another doubt; inactive means no such curve, though single readings can be large; an effect the other way counts as inactive or inconclusive. Potency means the concentration at half of the fitted maximal effect.

What do the screens show for `CC(CCc1ccccc1)NC(=O)c1ccccc1` (configuration not stated)?
Epigenetic reg: 1%; A549 viability: 9%; PINK1 expr mod: -2%; Nrf2 activator: -1%

Results for CCS(=O)c1ccccc1C(=O)OCC(=O)Nc1cccc(S(=O)(=O)N2CCCCC2)c1 (configuration not stated) ?
Nrf2 block: 21µM*; A549 viability: -12%; PINK1 expr mod: 2%; Nrf2 activator: 0%

What do the screens show for `CS(=O)(=O)c1ccc(S(=O)CC(=O)OCc2ccccc2)c([N+](=O)[O-])c1` (configuration not stated)?
Epigenetic reg: 0%; Nrf2 block: 18µM*; A549 viability: inconclusive; PINK1 expr mod: 3%; Nrf2 activator: inconclusive

Results for COc1ccc(-c2nnc(C3CCN(C(=O)c4ccccc4F)CC3)o2)cc1 ?
Epigenetic reg: inconclusive; Nrf2 block: -13%; A549 viability: 0%; PINK1 expr mod: 0%; Nrf2 activator: 9%

How did Cc1nc(NCc2ccco2)c2cn[nH]c2n1 do in these assays?
Nrf2 block: 23µM*; A549 viability: -8%; PINK1 expr mod: 4%; Nrf2 activator: 26%

What do the screens show for `O=C(CSc1ncnc2c1cnn2-c1ccccc1Cl)N1CCN(C(=O)c2ccco2)CC1`?
Epigenetic reg: -5%; Nrf2 block: 15µM*; A549 viability: 2%; PINK1 expr mod: 0%; Nrf2 activator: 4%

How did Cc1cc(OCC(=O)Nc2ccc(N3CCN(C(=O)c4ccco4)CC3)cc2)cc(C)c1Cl do in these assays?
Epigenetic reg: -1%; Nrf2 block: 8.2µM*; A549 viability: -21%; PINK1 expr mod: 12%[38.3 µM]; Nrf2 activator: -1%

How did CC(=O)c1c(C)[nH]c(C(=O)OCC(=O)Nc2ccc(Cl)cc2[N+](=O)[O-])c1C do in these assays?
Epigenetic reg: 3%; Nrf2 block: 21µM*; A549 viability: -11%; PINK1 expr mod: inconclusive; Nrf2 activator: 11%

How did C[C@]12C=CC(=O)C=C1CCC1C3CC[C@](O)(C(=O)CO)[C@@]3(C)CC3OC312 (some centres not stated) do in these assays?
Epigenetic reg: 14%; Nrf2 block: -18%; A549 viability: -1%; PINK1 expr mod: 3%; Nrf2 activator: 0%

How did CNC(=O)[C@@H]1C[C@@H](NCc2cccc(Oc3ccccc3)c2)CN1C(C)C do in these assays?
PINK1 expr mod: 1%

Results for S=C(NCCCc1cnc[nH]1)NCCN(Cc1ccc(Cl)c(Cl)c1)c1ccc(Br)cn1 ?
Nrf2 block: 11%; A549 viability: 3%

What do the screens show for `COc1ccc(CNC(=O)CN2C(=O)C(c3ccccc3)Oc3cccnc32)cc1` (configuration not stated)?
Nrf2 block: 23µM*; A549 viability: inconclusive; PINK1 expr mod: 2%; Nrf2 activator: 2%

Results for CCc1cccc(C)c1NC(=O)CCS(=O)(=O)c1ccc2c(c1)oc(=O)n2C ?
Epigenetic reg: 1%; Nrf2 block: 6%; A549 viability: 12%; PINK1 expr mod: 4%; Nrf2 activator: 5%

How did COc1cc(-c2nnc(COc3ccc4cc(Br)ccc4c3)o2)cc(OC)c1OC do in these assays?
Epigenetic reg: -3%; Nrf2 block: 3%; A549 viability: 1%; Nrf2 activator: 0%

Results for Oc1c(C(Nc2ccccn2)c2ccccc2F)ccc2cccnc12 (configuration not stated) ?
Epigenetic reg: 3%; Nrf2 block: inconclusive; A549 viability: -12%; PINK1 expr mod: 1%; Nrf2 activator: 5%

How did CC(C)CSC1=NSC2=NC(=O)/C(=C\c3cccs3)C(=N)N12 do in these assays?
Epigenetic reg: -1%; Nrf2 block: 9%; A549 viability: -13%; PINK1 expr mod: 45µM*; Nrf2 activator: 2%

What do the screens show for `CC(O)(COc1ccccc1)c1ccc2c(c1)CN(Cc1ccc3nsnc3c1)CCO2` (configuration not stated)?
PINK1 expr mod: 0%

How did COc1ccccc1-n1c(SC)nc2c(sc(=S)n2-c2ccccc2)c1=O do in these assays?
Nrf2 block: 1%; A549 viability: -18%; PINK1 expr mod: 4%; Nrf2 activator: -1%

What do the screens show for `COc1ccc(NC(=O)CSc2nc(-c3ccccc3)[nH]c2-c2ccccc2)cc1OC`?
Epigenetic reg: 0%; Nrf2 block: 16µM*; A549 viability: -18%; PINK1 expr mod: 2%; Nrf2 activator: 0%
